Experimental findings from PubChem BioAssay AID2284085 (EPA ToxCast) are described below.

The source made the active and inactive calls. How the source made its calls: active means hit-call score of the fitted dose curve at least 0.9, where 1 is the maximum; inactive means score below 0.9.

Sequence of human Fms (CSFR) (CSF1R) Receptor Tyrosine Kinase, CSF1R (gene 1436) (P07333 whole entry, looked up): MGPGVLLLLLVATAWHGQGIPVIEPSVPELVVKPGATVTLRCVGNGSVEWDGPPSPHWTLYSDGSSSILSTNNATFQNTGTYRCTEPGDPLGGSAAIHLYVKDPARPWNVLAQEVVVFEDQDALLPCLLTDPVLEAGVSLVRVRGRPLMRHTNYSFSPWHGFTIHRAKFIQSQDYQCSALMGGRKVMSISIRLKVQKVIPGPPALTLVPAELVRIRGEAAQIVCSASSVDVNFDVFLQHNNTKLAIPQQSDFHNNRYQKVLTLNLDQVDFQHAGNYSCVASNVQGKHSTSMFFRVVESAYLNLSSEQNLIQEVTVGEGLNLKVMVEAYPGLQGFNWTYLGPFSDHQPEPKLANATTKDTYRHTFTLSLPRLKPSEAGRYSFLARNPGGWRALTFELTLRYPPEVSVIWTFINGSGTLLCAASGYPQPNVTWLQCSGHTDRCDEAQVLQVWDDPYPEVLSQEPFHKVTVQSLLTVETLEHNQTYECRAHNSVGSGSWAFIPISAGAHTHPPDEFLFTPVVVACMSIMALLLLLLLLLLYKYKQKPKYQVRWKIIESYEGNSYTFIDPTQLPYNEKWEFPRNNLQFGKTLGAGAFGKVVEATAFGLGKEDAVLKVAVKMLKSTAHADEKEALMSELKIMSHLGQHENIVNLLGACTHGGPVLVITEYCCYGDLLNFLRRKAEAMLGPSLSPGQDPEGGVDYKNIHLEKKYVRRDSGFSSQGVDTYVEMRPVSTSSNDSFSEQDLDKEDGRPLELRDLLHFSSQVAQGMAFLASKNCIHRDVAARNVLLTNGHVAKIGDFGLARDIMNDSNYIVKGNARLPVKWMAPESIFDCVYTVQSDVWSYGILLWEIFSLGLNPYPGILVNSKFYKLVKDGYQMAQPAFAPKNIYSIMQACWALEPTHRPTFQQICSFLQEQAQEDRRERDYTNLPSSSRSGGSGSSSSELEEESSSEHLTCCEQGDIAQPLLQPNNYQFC

The target of the assay is human Fms (CSFR) (CSF1R) Receptor Tyrosine Kinase, CSF1R (gene 1436) (UniProt P07333). Nature of the assay: ERF_FR_ENZ_hCSF1R: Eurofins (ERF) Enzymatic Radiometric [Km ATP] KinaseProfiler LeadHunter Assay for human Fms (CSFR) (CSF1R) Receptor Tyrosine Kinase. The procedure:
ERF_FR_ENZ_hCSF1R is a biochemical, single-readout assay that uses extracted gene-proteins in a cell-free assay. Measurements were taken 0.25 hour after chemical dosing in a 96-well plate. See Fms (CSFR) Human RTK Kinase Enzymatic LANCE Assay [Km ATP], Cerep.ERF_FR_ENZ_hCSF1R is an assay component calculated from the ERF_FR_ENZ_hCSF1R assay. It is designed to measure enzyme activity using a type of enzyme reporter as detected by fluorescence intensity with LANCE technology.Data from the assay component ERF_FR_ENZ_hCSF1R was analyzed at the assay endpoint, ERF_FR_ENZ_hCSF1R, in the positive analysis fitting direction relative to DMSO as the negative control and baseline of activity. Using a type of enzyme reporter, loss-of-signal activity can be used to understand changes in enzymatic activity as they relate to gene CSF1R. To generalize the intended target to other relatable targets, this assay endpoint is annotated to the kinase intended target family, where the subfamily is receptor tyrosine kinase.
Fms (h) is incubated with 8 mM MOPS pH 7.0, 0.2 mM EDTA, 250 uM […], 10 mM MgAcetate and [g- 33P]-ATP (specific activity and concentration as required). The reaction is initiated by the addition of the Mg/ATP mix. After incubation for 40 minutes at room temperature, the reaction is stopped by the addition of phosphoric acid to a concentration of 0.5%. […]
In the case of `O=C(/C=C/c1ccc(O)cc1)CC(=O)/C=C/c1ccc(O)cc1`, the result was inactive.
